PubChem BioAssay

Assay: binders from COS7 lysate, DM2A8 probe, primary screen, torsin A project, cell lysate, small-molecule microarray, fluorescence 635/667 (AID 1065)
Settings: higher = more signal, COS7 lysate expressing mutant human TOR1A

Row | SMILES | composite z-score
1 | CC(C)C[C@@H]1NC(=O)[C@@]23C(=O)N[C@@H](Cc4ccccc4)C2[C@H](C)[C@@]2(C)O[C@H]2C3/C=C/C/C=C\CNC(=O)[C@@H](CC(C)C)NC1=O (stereo partly drawn) | -0.0387
2 | C=CCC(OC(C)=O)[C@@H]1[C@@H](N(Cc2ccc(-c3cccc(C(F)(F)F)c3)o2)C(=O)c2cccc3ccccc23)c2cc(OCCCO)ccc2N1C(=O)c1ccc2ccccc2c1 (stereo partly drawn) | -0.132
3 | O=C1OCCC/C=C\[C@H]2OC34C=CCN(Cc5ccccc5)C(=O)[C@H]3N(CCCCCO)C(=O)[C@@H]4C12 (stereo partly drawn) | -0.079
4 | CCCC=C(CCC)[C@@H](NC(=O)c1ccccc1)c1ccc(C(=O)OC)cc1 | 0.78
5 | COC(=O)[C@@]1(Cc2ccc(F)cc2)[C@H]2c3cc(C(=O)N4CCCC4)n(CCO)c3C[C@H]2CN1C(=O)c1ccccc1 | -0.124
6 | COCCCNC(=O)[C@@]1(Sc2ccc(C)cc2)CC(=O)N(C2CCCCC2)[C@@H]1c1ccc(CO)cc1I | 0.657
7 | COc1ccc([Si](C)(C)[C@H]2[C@H](CCO)O[C@@]3(C(=O)N(Cc4ccc(N5CCOC5=O)cc4)c4ccccc43)[C@@H]2C)cc1 | 0.306
8 | C=CCNC(=O)[C@@H]1[C@H]2C(=O)O[C@H](c3ccccc3)[C@H](c3ccccc3)N2[C@H](c2ccccc2OCCO)[C@@]12C(=O)N(C(=O)OCCOC)c1ccc(C#CCCO)cc12 | 0.693
9 | COCCOC(=O)N1C(=O)[C@@]2(c3ccccc31)[C@H](C(=O)N1CCCCCCC1)[C@H]1C(=O)O[C@H](c3ccccc3)[C@H](c3ccccc3)N1[C@@H]2c1ccc(O)cc1 | 1.42
10 | CCCCC(=C=CC[C@@H](O)c1cccc(OCCO)c1)CCO | -0.555
11 | O=C(NCC(F)(F)F)[C@@H]1c2ccccc2C(=O)N(CC23CC4CC(CC(C4)C2)C3)[C@H]1c1ccc(CO)cc1 | 0.371
12 | C=CCC(OC(C)=O)[C@@H]1[C@@H](N(Cc2cccc3ccccc23)C(=O)c2ccc(C)cc2)c2cc(OCCCO)ccc2N1C(=O)c1ccc2ccccc2n1 (stereo partly drawn) | 0.552
13 | CC#CCO[Si](C#CCCCCCC)(C(C)C)C(C)C | -0.134
14 | CC(C)(C)OC(=O)CC[C@]1(C(N)=O)N=C(c2ccc(OCCCO)cc2)O[C@H]1c1ccccc1CN=[N+]=[N-] | 1.13
15 | COc1ccc(CCNC(=O)[C@@]2(C)c3ccccc3C(=O)N(Cc3cc(C(F)(F)F)cc(C(F)(F)F)c3)[C@H]2c2ccc(CO)cc2)cc1 | 1.35
16 | CN(C)CCCC[C@@H]1NC(=O)[C@@H]2C[C@H](C(=O)NCCCCCCNC(=O)CS)[C@H](c3cccc(OCCO)c3)N2C1=O | 0.353
17 | COCCCNC(=O)[C@@H]1c2ccccc2C(=O)N(C2CCCCC2)[C@H]1c1ccc(CO)cc1 | -0.763
18 | COC(=O)C1=CC(CCCO)=CC(C2CC2)N(Cc2cccc(OC(F)(F)F)c2)C=C1C(=O)OC (stereo not drawn) | -0.166
19 | C=C(C(=O)CC[C@@H](OC(C)=O)c1cccc(OCCO)c1)C(C)C | 0.108
20 | COc1ccc([Si](C)(C)[C@@H]2[C@@H](CC(=O)N(CCO)Cc3ccccc3)O[C@]3(C(=O)N(Cc4ccc(N5CCC5=O)cc4)c4ccccc43)[C@H]2C)cc1 | 0.461
21 | CC(C)CNC(=O)[C@@H]1c2ccccc2C(=O)N(CC23CC4CC(CC(C4)C2)C3)[C@H]1c1ccc(CO)cc1 | 0.0614
22 | COc1cc2c(cc1O)C(c1ccc(CN3CCCC3)cc1)N(Cc1ccc([N+](=O)[O-])o1)CC2 (stereo not drawn) | -0.533
23 | COC(=O)[C@]1(CO)N=C(c2ccc(OCCCO)cc2)O[C@@H]1c1ccccc1CN=[N+]=[N-] | -0.132
24 | COCCOC(=O)N1C(=O)[C@@]2(c3ccccc31)[C@H](c1ccc(OCCO)cc1)N1[C@H](c3ccccc3)[C@H](c3ccccc3)OC(=O)[C@H]1[C@@H]2C(=O)N1CCN(c2ncccn2)CC1 | 0.751
25 | COCCOC(=O)N1C(=O)[C@@]2(c3cc(C#Cc4ccc(OC)cc4)ccc31)[C@H](c1ccc(OCCO)cc1)N1[C@H](c3ccccc3)[C@H](c3ccccc3)OC(=O)[C@H]1[C@@H]2C(=O)N1CCCCCCC1 | 0.351
26 | Cc1ccccc1C(O)C1C=CC2C(=O)N(c3ccccc3)C(=O)C2N1Nc1ccccc1F (stereo not drawn) | 0.0771
27 | CO[C@H]1O[C@H](CO)[C@@H](OC(=O)Nc2ccc(C(F)(F)F)cc2)[C@H](OC(=O)Nc2ccccc2-c2ccccc2)[C@@H]1OC(=O)Nc1ccccc1-c1ccccc1 | 1.65
28 | C=C(COC)C(=O)CC[C@@H](OC(C)=O)c1ccc(OCCO)cc1 | 1.48
